PubChem BioAssay (NCATS)
Inconclusive results are not listed. Calls of active or inactive are those of the source. Calls follow the shape of the dose curve; as a rule, active = well fitted inhibition curve with a large enough effect; inconclusive = small, poorly fitted or top-dose-only effect; inactive = flat fitted curve, though single readings scatter.

How the values were obtained:
[1] = test system: KB-3-1; test: Cytotoxic Profiling of Annotated Libraries Using Quantitative High-Throughput Screening (AID 1296008); settings: Five cell lines viability, CellTiter-Glo ATP luminescence, 48-72 h; max response: active compounds read low
Method in brief: (§1)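 Cytotoxicity was measured as CellTiter-Glo ATP luminescence, read after 10 min at room temperature. Compound treatment of the cells lasted 48 or 72 hr at 37 degrees Celsius in a qHTS format.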

[2] = test system: NIH3T3; test: as above; settings: Five cell lines viability, CellTiter-Glo ATP luminescence, 48-72 h; max response: active compounds read low
Method in brief: as §1

[3] = test system: HEK293T; test: qHTS assay to identify novel small-molecules to repurpose for Merkel cell carcinoma treatment (AID 1296009); settings: MCC and control cell lines, CellTiter-Glo viability, 72 h; series mostly up to 44.8 µM
Method in brief: (§2)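 Cell viability, measured as CellTiter-Glo luminescence, was normalized between DMSO and no-cell wells. The cells had been exposed to 8- or 11-point compound dilutions for 72 hr at 37 degree celsius.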

[4] = test system: MCC-13; test: as above; settings: MCC and control cell lines, CellTiter-Glo viability, 72 h; series mostly up to 46 µM
Method in brief: as §2

[5] = test system: MKL-1; test: as above; settings: MCC and control cell lines, CellTiter-Glo viability, 72 h; series mostly up to 46 µM
Method in brief: as §2

[6] = test system: MKL-2; test: as above; settings: MCC and control cell lines, CellTiter-Glo viability, 72 h; series mostly up to 46 µM
Method in brief: as §2

[7] = test system: UISO; test: as above; settings: MCC and control cell lines, CellTiter-Glo viability, 72 h; series mostly up to 46 µM
Method in brief: as §2

[8] = test system: MCC-26; test: as above; settings: MCC and control cell lines, CellTiter-Glo viability, 72 h; series mostly up to 46 µM
Method in brief: as §2

[9] = test system: NIH3T3; test: as above; settings: MCC and control cell lines, CellTiter-Glo viability, 72 h; at 44.8 µM (top of the series) unless noted
Method in brief: as §2

[10] = test system: HACAT; test: as above; settings: MCC and control cell lines, CellTiter-Glo viability, 72 h; at 44.8 µM (top of the series) unless noted
Method in brief: as §2
% is scaled to controls: 0 for no effect and ±100 for the full control effect; potency is read from the fitted curve at half-maximal effect.
Also: nearly all actives have a fitted effect of over 60% in size.

O=C(CN1C(=O)C2(CCCC2)NC[C@H]1c1cc(F)cc(F)c1)Nc1ccc2c(c1)C[C@@]1(C2)C(=O)Nc2ncccc21
inactive: max response [1] 2.38% | max response [2] -4.62% | Potency [3] | Potency [4] | Potency [5] | Potency [6] | Potency [7]

O=S(=O)(O)CCSSCCS(=O)(=O)O
inactive: max response [1] 4.37% | max response [2] -4.2% | Potency [3] | Potency [4] | Potency [8] | Potency [5] | Potency [6] | Potency [7]

O=C(O)CCCCCC(=O)NN=C1CCCC1
inactive: max response [1] 3.36% | max response [2] 3.56% | Potency [3] | Potency [4] | Potency [8] | Potency [5] | Potency [6] | Potency [7]

CC(C)N(CC[C@H](c1ccccc1)c1cc(CO)ccc1O)C(C)C
inactive: outcome [1] | outcome [2] | Potency [4] | Potency [8] | Potency [5] | Potency [6] | outcome [9] | Potency [7]

C=C1C(=CC=C2CCC[C@]3(C)[C@@H]([C@H](C)CCCC(C)(C)O)CC[C@@H]23)C[C@@H](O)C[C@@H]1O
active: Potency [2] 3.3 nM | Potency [5] 16.6 µM | Potency [6] 6.62 µM
inactive: max response [1] -11.2% | outcome [10]

O=C(C=CC=Cc1ccc2c(c1)OCO2)N1CCCCC1
inactive: max response [1] -6.15% | outcome [2] | Potency [4] | Potency [8] | Potency [5] | Potency [6] | outcome [9] | Potency [7]

CC(=O)N[C@@H]1[C@H](O[C@@H]2c3ccc(c(Cl)c3)Oc3cc4cc(c3O[C@H]3O[C@H](CO)[C@@H](O)[C@H](O)[C@H]3NC(=O)CCCCCCCC(C)C)Oc3ccc(cc3Cl)C[C@H]3NC(=O)[C@H](N)c5ccc(O)c(c5)Oc5cc(O)cc(c5)[C@H](NC3=O)C(=O)N[C@H]4C(=O)N[C@H]3C(=O)N[C@@H]2C(=O)N[C@@H](C(=O)O)c2cc(O)cc(O[C@H]4O[C@H](CO)[C@@H](O)[C@H](O)[C@H]4O)c2-c2cc3ccc2O)O[C@H](CO)[C@@H](O)[C@@H]1O
inactive: outcome [1] | max response [2] 4.41% | Potency [3] | Potency [4] | Potency [5] | Potency [6] | Potency [7]

O=c1[nH]c(=O)n([C@H]2C[C@@H](O)[C@@H](CO)O2)cc1C=CBr
inactive: outcome [1] | outcome [2] | Potency [4] | Potency [8] | Potency [5] | Potency [6] | outcome [9] | Potency [7]

COc1cc(C)c(C=CC(C)=CC=CC(C)=CC(=O)O)c(C)c1C
inactive: outcome [1] | max response [2] -4.41% | outcome [10] | Potency [4] | Potency [5] | Potency [7]

O=C1c2c(O)cccc2[C@@H]([C@@H]2O[C@H](CO)[C@@H](O)[C@H](O)[C@H]2O)c2cc(CO)cc(O)c21
inactive: outcome [1] | max response [2] 4.49% | Potency [3] | Potency [4] | Potency [8] | Potency [5] | Potency [6] | Potency [7]

CON=C(C(=O)N[C@@H]1C(=O)N2C(C(=O)O)=C(CSC(=O)c3ccco3)CS[C@H]12)c1csc(N)n1
inactive: outcome [1] | max response [2] -6.35% | Potency [3] | Potency [4] | Potency [8] | Potency [5] | Potency [6]

OCc1ccccc1O[C@@H]1O[C@H](CO)[C@H](O)[C@H](O)[C@H]1O
inactive: outcome [1] | outcome [2] | Potency [4] | Potency [8] | Potency [5] | Potency [6] | outcome [9] | Potency [7]

Cc1cn([C@@H]2O[C@H](CO)[C@@H](O)[C@H]2F)c(=O)[nH]c1=O
inactive: outcome [1] | outcome [2] | Potency [4] | Potency [8] | Potency [5] | Potency [6] | outcome [9] | Potency [7]

Cc1cc(O)c2c(c1)C(=O)c1cccc(O)c1C2=O
inactive: max response [1] 4.24% | max response [2] 4.67% | Potency [3] | Potency [4] | Potency [8] | Potency [5] | Potency [6] | Potency [7]

N#Cc1c(C2CCNCC2)cc(-c2c(O)cccc2OCC2CC2)nc1N
inactive: max response [1] -14.2% | max response [2] -27% | Potency [4] | Potency [8] | Potency [5]

O=c1[nH]c(=O)n([C@H]2C[C@@H](O)[C@@H](CO)O2)cc1F
active: Potency [1] 13.2 µM | Potency [2] 18.7 nM | Potency [4] 332 nM

CCCCCCCCCCCCc1ccc(S(=O)(=O)Nc2nncs2)cc1
inactive: outcome [1] | outcome [2] | Potency [3] | Potency [4] | Potency [8] | Potency [5] | Potency [6] | outcome [9] | Potency [7]

COc1cc([C@@H]2c3cc4c(cc3[C@H](O)[C@H]3COC(=O)[C@@H]23)OCO4)cc(OC)c1OC
active: Potency [1] 0.235 µM | Potency [2] 187 nM | Potency [4] 662 nM

N#Cc1c(NC(=O)c2cccc3ccccc23)sc2c1CCCC2
active: Potency [1] 0.469 µM | Potency [2] 332 nM | Potency [7] 1.05 µM
inactive: outcome [10]

CC(C)(N)c1ccc(-c2nc3ccccc3nc2-c2ccccc2)cc1
active: Potency [1] 1.87 µM | Potency [2] 25900 nM
inactive: Potency [4] | Potency [8]

C=Cc1c(C)c2cc3nc(cc4[nH]c(cc5nc(cc1[nH]2)C(C)=C5CCC(=O)O)c(CCC(=O)OC)c4C)[C@@]1(C)C3=CC=C(C(=O)OC)[C@H]1C(=O)OC
inactive: outcome [1] | max response [2] 4.13% | outcome [10]
active: Potency [8] 2.96 µM | Potency [5] 0.0469 µM | Potency [6] 0.0418 µM | Potency [7] 0.469 µM
